The text below walks through data of PubChem BioAssay (EPA / NIEHS).

Calls of active or inactive are those of the source. The calls were made as follows: active = hit-call score of the fitted dose curve at least 0.9, where 1 is the maximum; inactive = score below 0.9.

The test is described as follows: ATG_GATA_CIS: Attagene CIS-FACTORIAL HepG2 Assay for human GATA Binding Protein (AID 2282944). Particulars: HepG2 GATA cis-element reporter, Attagene multiplex mRNA; actives raise or lower the signal. The procedure: ATG_CIS is a cell-based, multiplexed-readout assay that uses HepG2, a human liver cell line, with measurements taken at 24 hours after chemical dosing in a 24-well plate.ATG_GATA_CIS is one of 52 assay component(s) measured or calculated from the ATG_CIS assay. It is designed to make measurements of mRNA induction, a form of inducible reporter, as detected with fluorescence intensity signals by Reverse transcription polymerase chain reaction (RT-PCR) and Capillary electrophoresis technology.Data from the assay component ATG_GATA_CIS was analyzed into 1 assay endpoint. This assay endpoint, ATG_GATA_CIS, was analyzed with bidirectional fitting relative to DMSO as the negative control and baseline of activity. Using a type of inducible reporter, measures of mRNA for gain or loss-of-signal activity can be used to understand the reporter gene at the transcription factor-level as they relate to the gene GATA1. Furthermore, this assay endpoint can be referred to as a primary readout, because this assay has produced multiple assay endpoints where this one serves a reporter gene function. To generalize the intended target to other relatable targets, this assay endpoint is annotated to the dna binding intended target family, where the subfamily is GATA proteins.
Human liver HepG2 cells are transiently transfected with multiple reporter transcription units (MRTUs) in 6-well plates using FuGene 6 reagent (Roche; 3 ml FuGene/1 mg DNA). The MRTU constructs are regulated by a cis-regulating element (promoter). […] A major difference between the CIS and TRANS system is that in CIS activities of endogenous TFs are measured, whereas the TRANS assay evaluates changes in activities of exogenous, chimeric NR-Gal4 proteins. […] At the end of 24 hour incubation, total RNA was isolated using TriZol reagent (Invitrogen). The isolated RNA is then reverse-transcribed using oligo(dT) primer and Mo-MLV reverse transcriptase (Invitrogen) with DNAse I (Ambion) treatment for 30 min. The one-tenth of the produced cDNA was amplified by PCR using Taq DNA polymerase (Invitrogen) and two reporter sequence-specific primers. The PCR products were fluorescently labeled by primer extension with 6-arboxyfluorescein (6-FAM) 5'-labeled reporter sequence-specific primer (2 min at 95 C, 20 s at 68 C and 10 min at 72 C) and these products were digested with 5U of HpaI (New England Biolabs) for 2h at 37 C. The fragments were purified using Qiaquick PCR columns (Qiagen), analyzed on an ABI 3130xL genetic analyzer (Applied Biosystems) with peak positions identified by using a set of X-rhodamine (ROX)-labeled MapMarker1000 molecular weight standards (BioVentures). The raw capillary electrophoresis data was processed using Attagraph software (Attagene).
As for `S=C1NCCN1`, the outcome was inactive.

For `CC(Oc1cccc(Cl)c1)C(=O)O` (stereo not given), the call was inactive.

For the compound `O=C(O)c1cc(Oc2ccc(C(F)(F)F)cc2Cl)ccc1[N+](=O)[O-]`, the compound was called inactive.

For the compound `CNC(=O)Oc1cccc2c1OC(C)(C)O2`, the result was inactive.

For the compound `CCOP(=S)(OCC)Oc1cc(C)nc(C(C)C)n1`, the call was inactive.

Regarding `CCCCSP(=O)(SCCCC)SCCCC`, the AC50 was 81.2 µM (active).

For `CN1COCN(Cc2cnc(Cl)s2)C1=N[N+](=O)[O-]`, the compound was classed as inactive.

`CN(C)C(=O)Nc1cccc(C(F)(F)F)c1`: the result was inactive.

As for `COP(=O)(OC)C(O)C(Cl)(Cl)Cl` (stereo not given), the result was inactive.

On to `CCc1cccc(CC)c1N(COC)C(=O)CCl`, for which the compound was classed as inactive.

On to `CC[C@H](C)[C@H]1O[C@]2(C=C[C@@H]1C)C[C@@H]1C[C@@H](C/C=C(\C)[C@@H](O[C@H]3C[C@H](OC)[C@@H](O[C@H]4C[C@H](OC)[C@@H](NC)[C@H](C)O4)[C@H](C)O3)[C@@H](C)/C=C/C=C3\CO[C@@H]4[C@H](O)C(C)=C[C@@H](C(=O)O1)[C@]34O)O2`, for which the outcome was inactive.

For the compound `N#CSCSC#N`, the call was inactive.

Take `CCCCOC(=O)c1ccccc1C(=O)O`: the result was inactive.

Consider `CCCCN(CC)c1c([N+](=O)[O-])cc(C(F)(F)F)cc1[N+](=O)[O-]`, for which the call was inactive.

Turning to `C[Si](Cn1cncn1)(c1ccc(F)cc1)c1ccc(F)cc1`, the call was inactive.

In the case of `CON=C(C(=O)OC)c1ccccc1CON=C(C)c1cccc(C(F)(F)F)c1`, the compound was called inactive.

As to `CNc1cnn(-c2cccc(C(F)(F)F)c2)c(=O)c1Cl`, the compound was called inactive.

Take `CCCOc1nn(C(=O)NS(=O)(=O)c2ccccc2C(=O)OC)c(=O)n1C`: the result was inactive.

For the compound `O=c1ccc(=O)[nH][nH]1`, the compound was called inactive.

As for `FC(F)C(F)(F)OCC(Cn1cncn1)c1ccc(Cl)cc1Cl` (stereo not given), the result was inactive.

For `COP(=O)(OC)OC(Br)C(Cl)(Cl)Br` (stereo not given), the compound was called inactive.

On to `COP(=O)(OC)SCn1c(=O)oc2cc(Cl)cnc21`, for which the compound was called inactive.

For the compound `CC(C1CC1)C(O)(Cn1cncn1)c1ccc(Cl)cc1` (stereo not given), the outcome was inactive.

In the case of `CCOP(=O)(OCC)Oc1cc(C)nc(C(C)C)n1`, the result was inactive.

`CN(C)[C@@H]1C(=O)C(C(N)=O)=C(O)[C@@]2(O)C(=O)C3=C(O)c4c(O)cccc4[C@@](C)(O)[C@H]3[C@H](O)[C@@H]12`: the compound was called inactive.

For the compound `COc1ccc(C(=CC(=O)N2CCOCC2)c2ccc(Cl)cc2)cc1OC`, the result was inactive.

As for `CCCSP(=O)(OCC)Oc1ccc(Br)cc1Cl` (stereo not given), the call was inactive.

Regarding `C[N+]1(C)CCCCC1`, the call was inactive.

`CCC(=O)Nc1ccc(Cl)c(Cl)c1`: the result was inactive.

Take `CCOP(=S)(OCC)OC(Cl)C(Cl)(Cl)Cl` (stereo not given): the outcome was inactive.

For the compound `Nc1c(Cl)cc([N+](=O)[O-])cc1Cl`, the call was inactive.

For `CCOP(=O)(SC(C)CC)N1CCSC1=O` (stereo not given), the compound was called inactive.

Take `CCC(CC)Nc1c([N+](=O)[O-])cc(C)c(C)c1[N+](=O)[O-]`: the compound was classed as inactive.

Take `CCOP(=S)(OCC)Oc1ccc2c(C)c(Cl)c(=O)oc2c1`: the compound was classed as inactive.

With `CCOP(=S)(OCC)SCCSCC`, the call was inactive.

As for `CCCSP(=O)(OCC)SCCC`, the result was inactive.

In the case of `CC1=NNC(=O)N(/N=C/c2cccnc2)C1`, the call was inactive.

With `C#CC(C)(C)NC(=O)c1cc(Cl)cc(Cl)c1`, the compound was called inactive.

For `COc1cc(OC)nc(Sc2cccc(Cl)c2C(=O)O)n1`, the compound was classed as inactive.

Consider `COP(=O)(NC(C)=O)SC` (stereo not given), for which the call was inactive.

As usually defined, the AC50 is the concentration giving half of the maximal activity seen.
